{"source": "PubChem BioAssay", "note": "The source made the active and inactive calls.", "data": [{"molecular_target": "Albumin (Bos taurus) (UniProt P02769)", "sequence (P02769 whole entry, looked up)": "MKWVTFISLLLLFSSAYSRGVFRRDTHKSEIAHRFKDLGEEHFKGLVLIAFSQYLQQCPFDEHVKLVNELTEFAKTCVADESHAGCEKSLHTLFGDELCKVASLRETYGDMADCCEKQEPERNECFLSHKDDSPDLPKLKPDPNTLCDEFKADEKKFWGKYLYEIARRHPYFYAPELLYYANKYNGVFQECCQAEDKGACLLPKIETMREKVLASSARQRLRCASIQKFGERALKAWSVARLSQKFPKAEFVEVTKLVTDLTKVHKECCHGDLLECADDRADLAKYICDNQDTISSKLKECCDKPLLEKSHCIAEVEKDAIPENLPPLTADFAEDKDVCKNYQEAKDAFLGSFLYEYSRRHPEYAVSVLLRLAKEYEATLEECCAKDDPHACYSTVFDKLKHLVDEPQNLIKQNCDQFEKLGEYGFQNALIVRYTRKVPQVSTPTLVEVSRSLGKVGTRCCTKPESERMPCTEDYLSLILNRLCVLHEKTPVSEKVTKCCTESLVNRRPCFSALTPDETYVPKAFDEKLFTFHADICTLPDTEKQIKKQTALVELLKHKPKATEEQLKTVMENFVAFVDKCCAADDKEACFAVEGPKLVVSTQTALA", "test": "compounds binding labelled BSA control protein – biochemical, small-molecule microarray, Alexa647 label, 635/667 nm fluorescence, artefact control for SMM control protein annotation, profiling panel (AID 1118);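 further: score merges 667 nm emission intensity and signal-to-noise per printed compound spot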", "details": "BSA-A647 binding, fluorescence 635 nm, higher = more signal", "values": [{"smiles": "CC=CC1=C(CO)[C@H](O)[C@H]2O[C@H]2[C@H]1O", "composite z-score": -0.15}, {"smiles": "CC(=O)OC[C@H]1O[C@@H](ON=C[C@@H](C)[C@H](OCc2ccccc2)C(C)C)[C@H](OC(C)=O)[C@@H](OC(C)=O)[C@@H]1OC(C)=O", "composite z-score": -0.25}, {"smiles": "CC(C)[C@@H](OCc1ccccc1)[C@H](C)C=NOC[C@@H](C)[C@H](OCc1ccccc1)C(C)C", "composite z-score": -0.248}, {"smiles": "[N-]=[N+]=NCc1ccccc1[C@@H]1OC(c2ccc(OCCCO)cc2)=N[C@]1(Cc1ccccc1)C(=O)N1CCOCC1", "composite z-score": 0.923}, {"smiles": "CCCC=C(CCC)[C@@H](NC(=O)c1ccc(-c2ccccc2)cc1)c1ccc(C(=O)OC)cc1", "composite z-score": 0.127}]}, {"system": "not listed separately", "test": "probe aXIP binding to arrayed compounds – biochemical, NeuroSMM set, 635/667 nm fluorescence, primary screen (AID 1119);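 further: probe is the protein aXip251-270 applied at 1 µg/mL to compound-printed slides; binding of probe to printed compounds measured as 667 nm fluorescence plus signal to noise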", "details": "small-molecule microarray, higher = more signal, called active from +8 up or from −8 down", "values": [{"smiles": "CCCNC(=O)OC[C@H]1O[C@H](CCON=CC[C@@H]2C=C[C@H](OC(C)=O)[C@@H](COC(C)=O)O2)C=C[C@@H]1Oc1ccc(OC)cc1", "composite Z-score": "-0.263 (inactive)"}, {"smiles": "O[C@@H](Cc1ccccc1)[C@H]1C2C=CCCC(c3ccccc3)=C2CN1Cc1cccc(Cl)c1", "note": "(stereo partly specified)", "composite Z-score": "0.257 (inactive)"}, {"smiles": "CCCC[C@@H]1C[C@H]1[C@@H](NS(=O)(=O)c1cccc2cccnc12)c1ccc(-c2ccccc2)cc1", "composite Z-score": "-0.325 (inactive)"}, {"smiles": "O=C1C2=CC[C@H]3C(=O)N(Cc4ccc5c(c4)OCO5)C(=O)[C@H]3[C@H]2[C@H](O)[C@@H]2O[C@H]12", "composite Z-score": "0.0248 (inactive)"}, {"smiles": "CCOC(=O)[C@H](CC(C)C)NC(=O)CCC1CC(OC(=O)NCCc2ccc(F)cc2)CC2(CCCC(COC(=O)NCc3ccccc3)O2)O1", "note": "(stereo partly specified)", "composite Z-score": "-0.0657 (inactive)"}, {"smiles": "CCCNC(=O)[C@@H]1c2ccccc2C(=O)N(Cc2ccccc2Cl)[C@H]1c1ccc(CO)cc1", "composite Z-score": "-0.231 (inactive)"}, {"smiles": "CO[C@@H]1COC(=O)CC=C[C@@H](C)COC(=O)[C@H](COCc2ccccc2)NC(=O)CC=C[C@H]1C", "composite Z-score": "1.13 (inactive)"}, {"smiles": "C=COC[C@H]1CN2[C@@H](CC[C@@H](C)[C@@H]2c2ccc(Br)cc2)C(=O)O1", "composite Z-score": "-0.0224 (inactive)"}, {"smiles": "COC(=O)[C@H](C)NC(=O)CCC1CC(OC(=O)NCCc2ccc(F)cc2)CC2(CCCC(COC(=O)NCCc3ccc(Cl)cc3)O2)O1", "note": "(stereo partly specified)", "composite Z-score": "0.65 (inactive)"}, {"smiles": "COCCCNC(=O)[C@@]1(Sc2ccc(C)cc2)CC(=O)N(Cc2ccccc2)[C@@H]1c1ccc(CO)cc1I", "composite Z-score": "0.394 (inactive)"}, {"smiles": "Cc1ccc(S(=O)(=O)N[C@@H]2COC(=O)[C@H](C)COC(=O)CC=C[C@H]2C)cc1", "composite Z-score": "-0.186 (inactive)"}, {"smiles": "C=CC[C@]1(C(=O)NCc2ccccc2)N=C(c2ccc(OCCCO)cc2)O[C@H]1c1ccccc1", "composite Z-score": "-0.275 (inactive)"}, {"smiles": "CCOc1ccc(N2C(=O)/C(=C/C=C/c3ccccc3OC)S(=O)(=O)C2c2cccc([N+](=O)[O-])c2)cc1", "note": "(stereo unspecified)", "composite Z-score": "-0.327 (inactive)"}, {"smiles": "CO[C@H]([C@@H](C)[C@H](OC)c1ccccc1)[C@H](C)[C@@H](OC)[C@H](C)C(C)=O", "composite Z-score": "0.837 (inactive)"}, {"smiles": "CC(=O)O[C@H]1C2=C(C(=O)[C@@H]3O[C@@H]31)[C@H]1C(C)O[C@@H]2[C@@]23C(=O)[C@@H]4O[C@@H]4[C@@H](O)C2=CO[C@H](C)[C@@H]13", "note": "(stereo partly specified)", "composite Z-score": "0.112 (inactive)"}, {"smiles": "CC(C)=NOCc1ccc(-c2cc(-c3ccccc3)no2)cc1", "composite Z-score": "-0.0363 (inactive)"}, {"smiles": "C=CCC(OC(C)=O)[C@@H]1[C@@H](N(Cc2cc3ccccc3o2)C(=O)Cc2ccc(F)cc2)c2cc(OCCCO)ccc2N1C(=O)Cc1ccc(OC)cc1", "note": "(stereo partly specified)", "composite Z-score": "-0.353 (inactive)"}, {"smiles": "CCN1C(=O)[C@H]2[C@H]3[C@H](O)C=CC(=O)[C@@H]3CC[C@H]2C1=O", "composite Z-score": "-0.56 (inactive)"}, {"smiles": "CC(C)OC(=O)C=C1C[C@@H](c2ccc(C#N)cc2)O[C@@H](c2ccc(C#N)cc2)O1", "composite Z-score": "0.914 (inactive)"}, {"smiles": "NC(=O)NCC#Cc1ccc2c(c1)[C@]1(C(=O)N2)[C@H](c2ccc(O)cc2)N2[C@H](c3ccccc3)[C@H](c3ccccc3)OC(=O)[C@H]2[C@@H]1C(=O)N1CCCCCCC1", "composite Z-score": "0.645 (inactive)"}, {"smiles": "Cc1cc2c(nc1C)CCCN2CC(O)CN1CCN(C)CC1", "note": "(stereo unspecified)", "composite Z-score": "1.03 (inactive)"}, {"smiles": "C[C@@H]1C=CCC(=O)OC[C@H](C)C(=O)N[C@@H](C)C(=O)OC1", "composite Z-score": "0.215 (inactive)"}, {"smiles": "COc1ccc([Si](C)(C)[C@@H]2[C@@H](CCO)O[C@]3(C(=O)N(Cc4ccc(NC(C)=O)cc4)c4ccccc43)[C@H]2C)cc1", "composite Z-score": "0.19 (inactive)"}, {"smiles": "COc1ccc([Si](C)(C)[C@H]2[C@H](CC(=O)N3CCC[C@H]3CO)O[C@@]3(C(=O)N(Cc4cccc(N5C(=O)COc6ccccc65)c4)c4ccccc43)[C@@H]2C)cc1", "composite Z-score": "0.33 (inactive)"}, {"smiles": "C[C@@H](c1ccccc1)N1C(=O)[C@H]2[C@H]3[C@H](O)C=CC(=O)[C@@H]3CC[C@H]2C1=O", "composite Z-score": "-0.325 (inactive)"}, {"smiles": "C=C(COC)/C(=C/C[C@H](OC(=O)c1ccncc1)c1ccc(CO)o1)c1cc(C(=O)OC)ccc1OC", "composite Z-score": "0.515 (inactive)"}, {"smiles": "COC(=O)CC=C[C@H](C)[C@H](CO)NS(=O)(=O)c1ccc(C)cc1", "composite Z-score": "0.755 (inactive)"}, {"smiles": "C#CCCCON=C1C[C@@H](O)[C@@H](O)[C@@H]2[C@@H]3C(=O)N(c4cccc(Oc5ccccc5)c4)C(=O)[C@@H]3CC[C@@H]12", "composite Z-score": "0.154 (inactive)"}, {"smiles": "CC(C)(C)OC(=O)CC[C@]1(C(N)=O)COC(c2ccc(OCCCO)cc2)=N1", "composite Z-score": "1.43 (inactive)"}, {"smiles": "CC[C@@H](c1ccccc1)n1c(=O)n2n(c1=O)[C@H]1[C@H](O)[C@@H]3O[C@@H]3C(=NOCC=C(C)CCC=C(C)C)[C@H]1CC2", "composite Z-score": "-0.183 (inactive)"}, {"smiles": "COc1ccc(O[C@H]2C=C[C@@H](c3ccccc3)O[C@@H]2COC(=O)CCC(C)=NOC(C)CN2CCCCc3nc(C)c(C)cc32)cc1", "note": "(stereo partly specified)", "composite Z-score": "0.105 (inactive)"}, {"smiles": "CC=CC1=C(CO)[C@H](O)[C@H]2O[C@H]2[C@H]1O", "composite Z-score": "0.0448 (inactive)"}, {"smiles": "CC(=O)OC[C@H]1O[C@@H](ON=C[C@@H](C)[C@H](OCc2ccccc2)C(C)C)[C@H](OC(C)=O)[C@@H](OC(C)=O)[C@@H]1OC(C)=O", "composite Z-score": "0.0474 (inactive)"}, {"smiles": "CC(C)[C@@H](OCc1ccccc1)[C@H](C)C=NOC[C@@H](C)[C@H](OCc1ccccc1)C(C)C", "composite Z-score": "-0.161 (inactive)"}, {"smiles": "[N-]=[N+]=NCc1ccccc1[C@@H]1OC(c2ccc(OCCCO)cc2)=N[C@]1(Cc1ccccc1)C(=O)N1CCOCC1", "composite Z-score": "0.0976 (inactive)"}, {"smiles": "CCCC=C(CCC)[C@@H](NC(=O)c1ccc(-c2ccccc2)cc1)c1ccc(C(=O)OC)cc1", "composite Z-score": "0.0503 (inactive)"}]}]}
